Hits are enriched below; roughly 21% of the tested compounds scored in any of these assays.
Pf growth 48h: inhibits P. falciparum growth in the first generation, 48 h | P. falciparum luciferase growth in erythrocytes, 48 h | Potency, µM (titrated, usually from 28.7 µM), most hits filed as inhibitors | 5.9% of 310,000 active
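Erythrocytes infected with P. falciparum carrying an integrated firefly luciferase reporter (2% hematocrit, 0.1% parasitemia final) were exposed to compounds in RPMI 1640 with 0.5% Albumax at 37 C, 5% CO2. Growth inhibition was scored as reduced luminescence.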
CHX counter: counter-screen hit for Shiga toxin inhibitors, cycloheximide | cell reporter, cycloheximide protein synthesis inhibition counterscreen | max response, % | 12% of 300,000 active | AID 2314; in the data active = max response mostly above about 13%, no sharp cut-off; inactive = mostly below about 14%; note: read at 38.3 µM for the half of the compounds with a filed dose
HCMV inh: human cytomegalovirus inhibition | HFF cells, HCMV-luciferase reporter, 72 h; stronger effect = lower value | activity change, negative = inhibition, % at 57.5 µM | 4.5% of 410,000 active; in the data active = activity change below about -60%; inconclusive = no clear call, values can overlap the other calls; inactive = above about -39%
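Luciferase read-out from HCMV-luciferase-infected HFFs (MOI 1 PFU/cell) 72 h post infection at 37C; compounds added after 16 h cell attachment; activity normalized between buffer-only basal and Salinomycin (10uM) inhibitor controls.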
Shiga toxin inh: inhibitors of Shiga toxin in Vero cells. Vero cells, Shiga toxin protein synthesis inhibition reporter. inhibition, % at 38.7 µM. 9.2% of 290,000 active. AID 2315; in the data active = inhibition mostly above about 28%, no sharp cut-off; inactive = mostly below about 43%
Pf growth 96h: P. falciparum growth inhibition at 96 hours. AID 504834. 6.9% of 320,000 active. P. falciparum luciferase reporter growth, 96 h. Potency, µM (doses to about 28.7 µM), usual class: inhibitors
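P. falciparum expressing integrated firefly luciferase, in erythrocytes at 2% hematocrit, 0.05% parasitemia, incubated with compounds 96 h at 37 C, 5% CO2. Growth inhibition read as loss of luminescence; two-generation exposure targets delayed-death apicoplast inhibitors.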
HCV inh: inhibitors of hepatitis C virus infection; Huh7.5.1 HCVcc-Cre infection, luciferase reporter, 44 h; Potency, µM (highest dose often 41.8 µM), hits mostly inhibitors; 3.4% of 340,000 active
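Reporter virus HCVcc-Cre (~0.5 moi) infects cells exposed to compound; seeding density 1,000 cells/well with 4 h settling beforehand. Luminescence, 15 sec read, taken 44 h post-infection following a 15 min RT substrate incubation.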
Each line names hits and unclear results; the compound was inactive in the other large screens; ! = repeats disagree. Unless noted, calls come from the whole dose curve; as a rule, active = well fitted inhibition curve with a large enough effect; inconclusive = small, poorly fitted or top-dose-only effect, or another doubt; inactive = no such curve, though single readings can be large or run the other way.

O=C(CN1CCOCC1)c1ccc(Br)cc1	none
COc1ccc(C(C(C(=O)c2ccco2)N2CCOCC2)N2CCOCC2)cc1 (stereo not given)	CHX counter 23, Shiga toxin inh 23
COc1cc(CN2CC(=O)N(c3ccccc3Cl)C2=S)cc(OC)c1OC	Pf growth 48h 5.9µM, HCV inh inconclusive
CC(C)Oc1ccc(NC(=O)c2ccncc2)cc1	CHX counter 19, Shiga toxin inh 63, HCV inh inconclusive
Cc1cccc(C)c1NC(=O)COC(=O)c1cccc2c1C(=O)c1ccccc1C2=O	HCMV inh inconclusive, HCV inh inconclusive
Cc1ccc(OC(=O)CCC(=O)Nc2ccc(S(=O)(=O)Nc3cc(C)on3)cc2)cc1	none
CCCCc1nc2cc(C(=O)N3CCCCC3C(=O)OC)ccc2o1 (stereo not given)	CHX counter 38.6, Shiga toxin inh 56.7, Pf growth 96h inconclusive
O=C(O)CCC/C=C\C[C@@H]1[C@@H](CC[C@@H](O)CCc2ccccc2)[C@H](O)C[C@@H]1O	none (no result: Pf growth 48h, HCMV inh, Pf growth 96h, HCV inh)
CC(=O)c1cccc(NC(=O)CSc2nc3ccccc3nc2Cc2ccc(F)cc2)c1	none (no result: Pf growth 48h, CHX counter, Shiga toxin inh, Pf growth 96h, HCV inh)
CCC(C(=O)O)C1OC(C(C)C(O)C(C)C(=O)C(CC)C2OC3(C=CC(O)C4(CCC(C)(C5CCC(O)(CC)C(C)O5)O4)O3)C(C)CC2C)C(C)CC1C (stereo not given)	Pf growth 48h 0.054µM, Pf growth 96h 0.034µM (no result: CHX counter, HCMV inh, Shiga toxin inh, HCV inh)
O=C(CNC(=O)c1ccccc1F)NCCc1ccccc1F	none (no result: CHX counter, Shiga toxin inh)
COc1ccc(NC(=O)CN(C)CC(=O)Nc2cccc(C(C)=O)c2)cc1	none
Cc1ccc(-c2c[nH]c(=S)n2-c2ccccc2F)cc1	HCMV inh -64.5
CCc1nc2ccc(C(=O)NCCOc3ccc(OC)cc3)cn2c1N(CCN(C)C)CC1CC1	HCMV inh -64 (no result: Pf growth 48h, CHX counter, Shiga toxin inh, Pf growth 96h, HCV inh)
CN(C)CC(O)CN1C(=O)NC(C)(C)C1=O (stereo not given)	Pf growth 96h 2.1µM
COc1ccccc1C(=O)O/N=C(/c1ccncc1)c1ccc([N+](=O)[O-])cc1	Pf growth 48h inconclusive, Pf growth 96h 5.22µM
COc1cccc(NC(=S)N(CCCN2CCOCC2)Cc2cn(C)c3ccccc23)c1	HCMV inh -78, Pf growth 96h inconclusive, HCV inh inconclusive
CCOc1ccc(-c2csc(-c3c(N)c(C(=O)c4ccc5c(c4)OCO5)n4ccccc34)n2)cc1	none (no result: Pf growth 48h, CHX counter, Shiga toxin inh, Pf growth 96h, HCV inh)
COc1ccc(NC(=O)C2=CC(c3ccc4c(c3)OCO4)=NS(=O)(=O)N2C)cc1OC	none (no result: Pf growth 48h, CHX counter, Shiga toxin inh, Pf growth 96h, HCV inh)
CCOc1ccc(NC(=O)/C=C\C(=O)N(c2ccc(C(C)C)cc2)C(C(=O)NCc2ccco2)c2ccc(F)cc2)cc1 (stereo not given)	HCMV inh -61 (no result: Pf growth 48h, CHX counter, Shiga toxin inh, Pf growth 96h, HCV inh)
Cc1ccc(-c2nnn3c2nc(Cl)c2ccccc23)cc1	none
CSc1cccc(NC(=O)/C=C/c2cccc(Cl)c2)c1	CHX counter 72.0, Shiga toxin inh 143.4, HCV inh inconclusive
Cc1ccccc1NC(=S)NNC(=O)c1ccco1	CHX counter 32, Shiga toxin inh 52
CCC1(c2ccccc2)NC(=O)N(CC(=O)N2CCc3ccccc32)C1=O (stereo not given)	none (no result: Pf growth 48h, CHX counter, Shiga toxin inh, Pf growth 96h)
CSc1ccc(CCNC(=O)C(C)n2nc(C)c3sc4ccccc4c3c2=O)cc1 (stereo not given)	none (no result: Pf growth 48h, CHX counter, Shiga toxin inh, Pf growth 96h, HCV inh)
Cc1ccc(C)c(N2CCN(S(=O)(=O)c3ccc(-c4cc(C)no4)s3)CC2)c1	Pf growth 96h inconclusive
COCCNC(=O)c1sc2nc3n(c(=O)c2c1C)CCC3	none (no result: Pf growth 48h, CHX counter, Shiga toxin inh, Pf growth 96h, HCV inh)
Cc1nc2ccc(NC(=O)Cc3cccc(F)c3)cc2s1	CHX counter 36, Shiga toxin inh 39
CC(/C=N/NC(=O)c1nnn(-c2nonc2N)c1C)=C\c1ccccc1	Pf growth 96h inconclusive
O=C(/C(=C\c1ccccc1)c1nc2ccccc2[nH]1)c1ccc(Cl)cc1	Pf growth 48h inconclusive, CHX counter 19, HCMV inh -87, Shiga toxin inh 21, Pf growth 96h inconclusive, HCV inh inconclusive
CCC(C(=O)NCCC1=CCCCC1)n1nc(C)c2c(C)n(-c3ccccc3)nc2c1=O (stereo not given)	Pf growth 48h inconclusive, Pf growth 96h 12µM
O=c1cc(-c2c(F)c(F)c(F)c(F)c2F)oc2ccccc12	HCMV inh inconclusive, HCV inh 5µM (no result: Pf growth 48h)
CCOC(=O)Nc1ccc2c(c1)N(C(=O)N1CCN(C)CC1)c1ccccc1CC2	Pf growth 48h 12µM
O=C(/C(=C/c1ccc(Cl)cc1)c1nc2ccccc2[nH]1)c1cccs1	Pf growth 48h 1.7µM, CHX counter 62, HCV inh 11µM (no result: HCMV inh, Pf growth 96h)
Cc1c(Cl)cc(C(C)C)c(O)c1CN1CCOCC1	none (no result: Pf growth 48h, CHX counter, Shiga toxin inh, Pf growth 96h)
CC(C)CCNC(=O)C(c1ccncc1)N(CC1CCCO1)C(=O)Cn1nnc(-c2ccc(F)cc2)n1 (stereo not given)	Pf growth 48h inconclusive
C=CCN(CC=C)S(=O)(=O)c1ccc(NC(=S)NC(=O)c2ccc(-c3ccccc3)cc2)cc1	Pf growth 48h 1.47µM, HCV inh inconclusive (no result: Pf growth 96h)
O=C(Nc1ccc(Oc2ccccc2)cc1)C1CCCN(c2ncccn2)C1 (stereo not given)	HCMV inh -72, Pf growth 96h inconclusive (no result: Pf growth 48h)
Clc1ccc(/C=N/Nc2nnc(-c3ncc[nH]3)c3ccccc23)cc1	CHX counter 34, Shiga toxin inh 112, HCV inh inconclusive
O=C(Nc1ccc(S(=O)(=O)NC2=NCCCCC2)cc1)c1ccc(C(F)(F)F)cc1	HCMV inh -67, Pf growth 96h inconclusive, HCV inh inconclusive
COc1cc2c(cc1OC)CN(C(=O)C1CCCN1S(=O)(=O)c1ccc(F)cc1)CC2 (stereo not given)	none
COc1cccc(CC(=O)Nc2cc(S(=O)(=O)N3CCOCC3)ccc2N2CCN(C)CC2)c1	Pf growth 48h inconclusive, Pf growth 96h inconclusive (no result: CHX counter, Shiga toxin inh)
O=C(Oc1ccc([N+](=O)[O-])cc1)C1CC(=O)N(c2ccc3c(c2)OCCO3)C1 (stereo not given)	HCMV inh -100.1 (no result: Pf growth 48h, CHX counter, Shiga toxin inh, Pf growth 96h)
CC(=O)c1c(C)[nH]c(C(=O)CSc2ncnc3sc(-c4ccccc4)cc23)c1C	HCMV inh -77, Pf growth 96h inconclusive, HCV inh inconclusive
